# TPT1 inh: Candida albicans TPT1 enzyme inhibitors, primary screen, biochemical, fluorescence polarization | tRNA 2'-phosphotransferase TPT1 (Candida albicans SC5314) | recombinant caTPT1, FP RNA substrate dephosphorylation | inhibition, % at 5 µM | actives 0.81% (n = 300,000) | AID 1962, 2009;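 active means inhibition above the mean of all tested compounds plus 3 SD, set per screening campaign, cut at about 24% in these data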;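 further: plate controls were DMSO alone for no effect and ferristatin control at 100 nM for full effect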
# Rin1 Abl inh: inhibitors of Rin1-Abl protein binding, primary screen, biochemical, TR-FRET. Tyrosine-protein kinase ABL1 (Homo sapiens) + Ras and Rab interactor 1 (Homo sapiens), …. inhibition, % at 7.35 µM. actives 0.4% (n = 360,000); in the data active means inhibition above about 5%, passing the limit was not always enough
# IDE cell activ: human IDE activators in live cells, primary screen, fluorescence polarization, HEK cells, FAbeta-B substrate. Insulin-degrading enzyme (Homo sapiens), P14735. FAbeta-B cleavage; 0% vehicle, 100% cell-free pure enzyme wells. activation, % at 5.96 µM. actives 0.073% (n = 340,000). AID 493087, 2011;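 active means activation above the mean of all tested compounds plus 3 SD, set per screening campaign, cut at about 17% in these data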
# Calb FLC: C. albicans growth inhibition with fluconazole, primary screen, CaCi-2 strain, Alamar Blue fluorescence; C. albicans CaCi-2 (fluconazole-resistant clinical isolate) + fluconazole, 48 h; growth inhibition, % (concentration not given with the values); actives 0.57% (n = 300,000); AID 1979, 2009;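 active means growth inhibition above about 58% in most replicates, limit read from the data, passing the limit was not always enough; inconclusive means exactly half the replicates above a set limit; inactive means most replicates below a set limit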;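 further: all wells also contain fluconazole at 8 µg/ml as a sub-toxic cotreatment; 0% = median of DMSO wells and 100% = median of geldanamycin control wells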
# Rpn11 inh: Rpn11 (PSMD14) deubiquitinase inhibitors, primary screen, biochemical, fluorescence polarization, uHTS. human 26S proteasome, Ub4-pepOG fluorescence polarization; 20S core pre-blocked with epoxomicin. actives 0.59% (n = 360,000). 26S proteasome non-ATPase regulatory subunit 14 (Homo sapiens), O00487. inhibition, % at 20 µM;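 active means inhibition at 20 µM, scaled to each plate's controls, above about 33%, limit read from the data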
# IDE inh: human IDE inhibitors in live cells, primary screen, fluorescence polarization, HEK cells, FAbetaB substrate; Insulin-degrading enzyme (Homo sapiens), P14735; FAbetaB cleavage; inhibition, % at 5.59 µM; actives 0.41% (n = 320,000);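 active means percent inhibition above the average of all tested compounds plus 3 SD, set per screening campaign, cut at about 16% in these data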;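 further: IDE supplied by intact live HEK cells; FP after avidin binding of uncleaved biotin substrate so inhibition keeps polarization high; 0% = DMSO wells and 100% = 60 µM reference IDE inhibitor Ii1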
# IDE inh confirm: human IDE inhibitors in live cells, confirmation, fluorescence polarization, HEK cells, FAbetaB substrate. shares compounds with IDE inh. FAbetaB cleavage. inhibition, % at 5.59 µM. actives 51% (n = 1,200). AID 435028, 2010;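 active means mean inhibition across triplicate wells above the cutoff set by the earlier primary insulin-degrading enzyme screen, cut at about 16% in these data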;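 further: 0% = DMSO wells and 100% = 60 µM reference IDE inhibitor Ii1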
# HEK cytotox: cytotoxicity in HEK cells, cytotoxicity control for IDE inhibitor project, cell-based, luminescence. HEK293 cytotoxicity, ATP luminescence. AID 449730, 2010. shares compounds with IDE inh. actives 28% (n = 1,200). inhibition, % at 5.59 µM; in the data active means inhibition above about 22%;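 further: 0% = vehicle wells and 100% = reference cytotoxic drug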
# IDE FP artifact: fluorescent or optically active artefacts, dose response, artefact control for IDE inhibitor project, biochemical, fluorescence polarization; AID 588718, 2011; FP counterscreen for fluorescent artifacts, IDE probe project; IC50, µM; 30 tested, under 10 active; shares compounds with IDE inh; call rule not given here
# * = called active by the depositor; ? = inconclusive; . = no result shown. The list is not random: actives were taken first. Their share in the collection is about 2.3%.
SMILES,TPT1 inh,Rin1 Abl inh,IDE cell activ,Calb FLC,Rpn11 inh,IDE inh,IDE inh confirm,HEK cytotox,others
C=CCn1c(O)c(N=NC(=S)Nc2cccc(C)c2)c2ccccc21,-1,0,-4,?,25,24*,2,82*,
O=C(O)c1ccc(Nc2ncnc3c2cnn3Cc2ccccc2)cc1,-6,4,-18,11,-2,17*,9,4,
Cc1c(NC(=O)/C(C#N)=C/c2ccc(-c3ccc(Cl)cc3)o2)c(=O)n(-c2ccccc2)n1C,3,-1,-25,-2,23,64*,40*,19,
O=C(Nc1ccc(S(=O)(=O)N2CCCCC2)cc1)C1CCCN(C(=O)c2ccc(Cl)cc2)C1 (stereo not drawn),2,-6,-5,9,10,4,.,.,
COC(=O)c1ccc(C2C(C#N)=C(N)Oc3cc(O)ccc32)cc1 (stereo not drawn),23,-1,0,23,7,24*,3,8,
Cc1ccc(N2C(=O)CSCC2=O)cc1,1,-4,3,1,1,3,.,.,
S=C(Nc1ccccn1)NC1CCCCC1,-7,-3,.,3,-1,2,.,.,
COc1ccc(O)c(C(=O)c2cc(C#N)c(=O)n(Cc3ccccc3)c2)c1,4,3,-2,-14,5,0,.,.,
CC1CCN(c2ccc3c(c2)S(=O)(=O)c2cccc(C(=O)NC4CC4)c2C3=O)CC1,.,-7,-7,.,31,18*,19*,16,
CC(OC(=O)c1ncc(Cl)c(Cl)c1Cl)C(=O)NC1(C#N)CCCCC1 (stereo not drawn),-3,1,5,3,-4,8,.,.,
CC(C(=O)N(C)C1CCS(=O)(=O)C1)N1C(=O)/C(=C/c2ccco2)SC1=S (stereo not drawn),-33,1,4,-7,19,1,.,.,
CCCn1c(=O)c(C(=O)NCCc2ccc(OC)cc2)c(O)c2ccccc21,.,-1,3,-5,-10,.,.,.,
CC(=O)c1ccc(N2CCN(c3ccnc4cc(Cl)ccc34)CC2)cc1,-2,0,-46,?,3,25*,18*,39*,
CCOC(=O)C1CCCN(C(=O)Cn2sc3nc(C)cc(C)c3c2=O)C1 (stereo not drawn),3,-1,-61,4,11,19*,8,66*,
CCCS(=O)(=O)NC(=O)C1(C)CCN(C(=O)c2ccc3ccccc3c2)C1 (stereo not drawn),.,-2,.,.,-1,.,.,.,
O=C(NCC1CCCO1)c1cccc2c1C(=O)c1ccc(N3CCC(Cc4ccccc4)CC3)cc1S2(=O)=O (stereo not drawn),.,1,-44,.,-47,50*,83*,50*,
CCc1ccc(C(=O)N/N=C/c2ccc(Cl)cc2Cl)nc1,1,.,.,-18,.,18*,10,8,
CCOc1ccc2nc(SCC3CC3(Cl)Cl)[nH]c2c1 (stereo not drawn),1,-3,5,-25,-5,16*,4,29*,
Cc1ccc(NC2=NC(c3ccc(O)cc3)n3c(nc(C)cc3=O)N2)cc1 (stereo not drawn),2,-3,-2,-3,13,-6,.,.,
O=C(C1CCC1)N1CCN(c2ccnc3cc(Cl)ccc23)CC1,-1,0,-25,1,4,21*,18*,14,
CCOC(=O)N1CCN(c2cc(=O)n(-c3cccc(Br)c3)c(=O)[nH]2)CC1,1,-1,2,10,5,1,.,.,
Cc1ccc(C(=O)N2CCN(c3ncnc4c(C)csc34)CC2)cc1,-3,0,-4,27,-3,19*,7,17,
N#CC1=C(N)Oc2ccc3ccc(O)cc3c2C1c1cccnc1 (stereo not drawn),8,0,5,7,2,-2,.,.,
CC(=O)c1ccc(NC(=O)c2ccc([N+](=O)[O-])o2)cc1,.,-4,5,6,3,.,.,.,
COc1ccccc1NC(=O)c1ccc(NC(=O)COC(=O)C2CC2C)cc1 (stereo not drawn),-1,1,-3,-1,-3,19*,3,9,
SMILES,TPT1 inh,Rin1 Abl inh,IDE cell activ,Calb FLC,Rpn11 inh,IDE inh,IDE inh confirm,HEK cytotox,others
Cc1ccc(NC(=O)CCS(=O)(=O)c2cccc3nonc23)c(Br)c1,-1,1,-2,3,-2,3,.,.,
COC(=O)C1C2CC3c4[nH]c5cc(OC)ccc5c4CCN3CC2CC(OC2CCCCO2)C1OC (stereo not drawn),.,-5,.,.,34,.,.,.,
CC(NC(=O)c1ccc(N(C)C)c([N+](=O)[O-])c1)c1ccc(-n2ccnc2)cc1 (stereo not drawn),0,-6,-4,22,3,19*,8,12,
Cc1cc(S(=O)(=O)N2CCOCC2)ccc1OCC(=O)NCCCn1ccnc1,2,-2,2,21,3,-2,.,.,
CC(CC(=O)O)CC(=O)N1CCN(S(=O)(=O)c2cccs2)CC1 (stereo not drawn),-1,2,-24,13,0,20*,12,9,
O=C(C1CC1)N1CCN(c2ccnc3cc(Cl)ccc23)CC1,-3,-5,-31,7,-4,22*,16*,13,IDE FP artifact=>55
CCCCN1C(=O)C(CC(=O)NCc2cccs2)CC(C(=O)N(CC)CC)=C1C (stereo not drawn),.,1,.,.,-1,.,.,.,
Cc1ccc(S(=O)(=O)N2CCOCC2)cc1NC(=O)COC(=O)CNC(=O)c1ccc(Oc2ccccc2)cc1,-6,2,-12,1,6,17*,6,13,
Cc1nc(SCC(=O)N2CCCCCC2)c2c(=O)n(C)c(=O)n(CC(C)C)c2n1,.,2,-10,.,3,.,.,.,
CSc1nnc(-c2cccs2)n1-c1ccccc1,1,2,-1,35,-9,4,.,.,
Oc1[nH]c(N=C2N=c3ccccc3=N2)c2ccccc12,0,0,-16,64,33,26*,20*,76*,

# Bioassay records (PubChem)
